In PubChem BioAssay AID1159580 (chemical genetic matrix, 2015):
Hit rate of the full screen: of about 5,500 compounds, about 2,000 (36%) were called active. Another 18% or so got no clear call; they are omitted. No stated cut-off is given here; in the data, active means normalized growth mostly below about 0.91 (no sharp cut-off); inconclusive means no clear call, values can overlap the other calls; inactive means mostly above about 0.92. The list shows a part of the results.

Test: chemical genetic growth profiling, strain panel (AID 1159580);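 further: tested at 20 µM; growth read once vehicle control cultures reached saturation at 30 °C; 1 = growth at the plate median or of vehicle wells; lower values mean less growth of the strain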
Conditions: S. cerevisiae deletion strains, growth OD
[1] = locus YAL013W, strain DEP1, hits give low values
[2] = locus YBR229C, strain ROT2, hits give low values
[3] = locus YDL101C, strain DUN1, hits give low values
[4] = locus YDR150W, strain NUM1, hits give low values
[5] = locus YEL061C, strain CIN8, hits give low values
[6] = locus YGR078C, strain PAC10, hits give low values
[7] = locus YGR229C, strain SMI1, hits give low values
[8] = locus YHR030C, strain SLT2, hits give low values
[9] = locus YHR087W, strain rtc3, hits give low values
[10] = locus YJR043C, strain POL32, hits give low values
[11] = locus YJR075W, strain HOC1, hits give low values
[12] = locus YLR039C, strain RIC1, hits give low values
[13] = locus YLR058C, strain SHM2 (second series), hits give low values
[14] = locus YLR085C, strain ARP6, hits give low values
[15] = locus YLR262C, strain YPT6, hits give low values
[16] = locus YML094W, strain GIM5, hits give low values
[17] = locus YMR219W, strain ESC1, hits give low values
[18] = locus YMR263W, strain SAP30, hits give low values
[19] = locus YMR307W, strain GAS1, hits give low values
[20] = locus YNL153C, strain GIM3, hits give low values
[21] = locus YNL298W, strain CLA4 (second series), hits give low values
[22] = locus YNL322C, strain KRE1, hits give low values
[23] = locus YNR030W, strain Alg12, hits give low values
[24] = locus YPL055C, strain LGE1, hits give low values
[25] = locus YPL241C, strain CIN2, hits give low values
[26] = locus YPR135W, strain CTF4, hits give low values

Measured: normalized growth

Cc1nc(C(F)(F)F)nc(Sc2n[nH]c(-c3cc(Cl)cc(Cl)c3)n2)c1C
active: [14] 1.25 [resistant]
inactive: [1] 1.03 | [2] 1.01 | locus YCL061C, strain MRC1, hits give low values 1 | [3] 0.996 | locus YDL134C, strain PPH21, hits give low values 1.01 | [4] 0.996 | [5] 0.985 | [6] 1.01 | [7] 1.01 | [8] 1.02 | [9] 1.03 | [10] 1.01 | [11] 1.02 | locus YKL190W, strain CNB1, hits give low values 1 | [12] 1.07 | [13] 0.998 | [15] 1.02 | [16] 0.994 | [17] 1.02 | [18] 0.993 | [19] 0.988 | [20] 0.995 | [21] 0.966 | [22] 0.995 | [23] 0.974 | [24] 1.03 | [25] 1.07 | [26] 1.17

Nc1nc(Sc2cc(-n3cccc3)c(Cl)cc2[N+](=O)[O-])n[nH]1
inactive: [1] 0.992 | [2] 1 | [3] 0.998 | [4] 0.997 | [5] 0.994 | [6] 0.995 | [7] 1 | [8] 0.972 | [9] 0.992 | [10] 0.996 | [11] 1.01 | [12] 0.973 | [13] 1 | [14] 0.972 | [15] 1 | [16] 0.983 | [17] 1 | [18] 1.01 | [19] 0.985 | [20] 0.995 | [21] 0.972 | [22] 1 | [23] 0.995 | locus YOL006C, strain TOP1, hits give low values 1.02 | [24] 0.989 | [25] 0.936 | [26] 0.933

O=C(Nc1ccccc1Sc1ccc(C(F)(F)F)cc1[N+](=O)[O-])C(Cl)Cl
inactive: locus YAR019C, strain CDC15, hits give low values 0.997 | locus YBL105C, strain PKC1, hits give low values 0.994 | locus YBR135W, strain CKS1, hits give low values 0.987 | locus YBR136W, strain MEC1, hits give low values 0.991 | locus YBR160W, strain CDC28, hits give low values 0.994 | locus YDL017W, strain CDC7, hits give low values 1.01 | locus YDL028C, strain MPS1, hits give low values 0.992 | [3] 0.983 | locus YDL108W, strain KIN28, hits give low values 0.991 | locus YDL132W, strain cdc53, hits give low values 0.994 | locus YDL214C, strain PRR2, hits give low values 0.952 | locus YDR052C, strain DBF4, hits give low values 1 | locus YDR054C, strain cdc34, hits give low values 0.998 | locus YDR226W, strain ADK1, hits give low values 0.993 | locus YDR477W, strain SNF1, hits give low values 0.985 | locus YER123W, strain YCK3, hits give low values 0.958 | locus YER133W, strain GLC7, hits give low values 0.959 | locus YFL009W, strain cdc4, hits give low values 0.995 | locus YFL029C, strain CAK1, hits give low values 0.996 | locus YFR003C, strain YPI1, hits give low values 0.986 | locus YFR019W, strain FAB1, hits give low values 0.955 | locus YFR028C, strain CDC14, hits give low values 0.983 | locus YGR040W, strain KSS1, hits give low values 0.964 | locus YGR052W, strain FMP48, hits give low values 0.963 | locus YGR092W, strain DBF2, hits give low values 0.909 | [8] 0.985 | locus YHR079C, strain IRE1, hits give low values 0.973 | locus YHR082C, strain KSP1, hits give low values 1.02 | locus YHR205W, strain SCH9, hits give low values 0.864 | locus YIL147C, strain SLN1, hits give low values 0.995 | locus YJL095W, strain BCK1, hits give low values 0.894 | locus YJL128C, strain PBS2, hits give low values 0.945 | locus YJL157C, strain FAR1, hits give low values 0.961 | locus YJR016C, strain ILV3, hits give low values 0.999 | locus YJR066W, strain TOR1 (second series), hits give low values 0.933 | locus YJR066W, strain TOR1, hits give low values 1.01 | locus YKL048C, strain ELM1, hits give low values 0.949 | locus YKL067W, strain YNK1, hits give low values 0.934 | locus YKL101W, strain HSL1, hits give low values 0.946 | locus YKL193C, strain SDS22, hits give low values 0.996 | locus YKL203C, strain TOR2, hits give low values 1.01 | locus YLR113W, strain HOG1, hits give low values 0.907 | locus YLR133W, strain CKI1, hits give low values 0.947 | locus YLR403W, strain SFP1, hits give low values 0.915 | locus YML070W, strain DAK1, hits give low values 0.938 | locus YMR001C, strain CDC5, hits give low values 0.998 | locus YMR205C, strain PFK2 (second series), hits give low values 0.953 | locus YMR277W, strain FCP1, hits give low values 0.984 | locus YNL006W, strain LST8, hits give low values 0.986 | locus YNL020C, strain ARK1, hits give low values 0.959 | locus YNL161W, strain CBK1, hits give low values 0.993 | locus YNL183C, strain NPR1, hits give low values 0.96 | locus YNL207W, strain RIO2, hits give low values 0.989 | locus YNL222W, strain SSU72, hits give low values 0.99 | locus YNL307C, strain MCK1 (second series), hits give low values 0.903 | locus YOL078W, strain AVO1, hits give low values 0.99 | locus YOL136C, strain PFK27, hits give low values 0.907 | locus YOR061W, strain CKA2, hits give low values 0.97 | locus YOR119C, strain RIO1, hits give low values 1.05 | locus YOR231W, strain MKK1, hits give low values 0.935 | locus YOR329C, strain SCD5, hits give low values 0.997 | locus YPL031C, strain PHO85, hits give low values 0.984 | locus YPL153C, strain RAD53, hits give low values 0.991 | locus YPL204W, strain HRR25, hits give low values 0.958 | locus YPL209C, strain IPL1, hits give low values 0.992 | locus YPL256C, strain CLN2, hits give low values 1.02 | locus YPR025C, strain CCL1, hits give low values 0.997 | locus YPR106W, strain ISR1, hits give low values 0.996 | locus YPR111W, strain DBF20, hits give low values 0.967 | strain NNK1, hits give low values 0.976 | strain TSCII, hits give low values 0.992
